Hits are enriched below; roughly 10% of the tested compounds scored in any of these assays.
HPGD block – HPGD (human) dehydrogenase inhibition; P15428; purified HPGD, NADH fluorescence kinetic, PGE2 substrate; Potency, µM, for inactives: top-dose activity change, negative = inhibition, hits mostly inhibitors; 150,000 compounds, 4.3% hits; AID 894; note: potency is the fitted concentration of half-maximal effect
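NADH formation kinetics: reaction with 30 uM PGE2 and 1 mM NAD+ (final), 20 nM enzyme, Tris-HCl pH 8 with Tween 20, after 15 min compound preincubation at room temperature. Fluorescence change, last versus first of five reads.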
PNC assembly inh – inhibitors of perinucleolar compartment assembly | activity change (PNC), negative = inhibition, % at 10 µM | AID 2417 | PC3M PTB-GFP, PNC prevalence imaging, 16 h; hits give low values | 140,000 compounds, 3.1% hits;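 active = readout at or below -70, meaning at least 70% loss of cells showing the perinucleolar compartment, a nuclear body marking cancer cells; inconclusive = readout between -30 and a set limit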;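 note: plate controls were DMSO wells for no effect and camptothecin positive control wells for full effect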
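PC3M cells stably expressing PTB-GFP, 750–1000 cells/well, treated 16 h at 37 °C with compound (23 nl of library stock), in duplicate. After paraformaldehyde fixation and Hoechst stain, imaged at 20x; PNC prevalence scored by image analysis.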
Luc counter – Kinase-Glo luciferase inhibition (counter-screen); AID 1379; Q27757; Potency, µM (titrated, usually from 38.3 µM), without a hit: at the top dose activity change, negative = inhibition, usual class: inhibitors; Kinase-Glo luciferase, ATP luminescence, 8 min; 200,000 compounds, 0.28% hits; active = well fitted inhibition curve with a large enough effect; inconclusive = small, poorly fitted or top-dose-only effect; note: potency is the fitted concentration of half-maximal effect; nearly all actives have a fitted effect of over 60% in size
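Compound is pinned into ATP-containing buffer (10 uM ATP, imidazole pH 7.2, 7 mM MgCl2). Kinase-Glo luciferase reagent is then added. Light output is recorded following an 8-min room-temperature incubation.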
IMPase cell inh – membrane-permeable compound that blocks inositol monophosphatase; inhibition (IP1 accumulation), % at 46.1 µM; 120,000 tested, under 10 active; CHO-M1 cells, IP1 accumulation, HTRF TR-FRET ratio; AID 901; active = well fitted curve in the direction sought with a large enough effect in the signal ratio, not every such curve was filed as active; inconclusive = small, poorly fitted or top-dose-only effect, or a change in a side signal; inactive = no such curve, though single readings can be large or run the other way; the % refers to the signal ratio;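 note: cells stimulated with carbachol in lithium chloride buffer; plate controls were DMSO basal wells for no effect and reference inhibitor wells for full effect; higher means more IMPase inhibition seen as more IP1 and lower FRET ratio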
Target sequence (P97697 whole entry, looked up): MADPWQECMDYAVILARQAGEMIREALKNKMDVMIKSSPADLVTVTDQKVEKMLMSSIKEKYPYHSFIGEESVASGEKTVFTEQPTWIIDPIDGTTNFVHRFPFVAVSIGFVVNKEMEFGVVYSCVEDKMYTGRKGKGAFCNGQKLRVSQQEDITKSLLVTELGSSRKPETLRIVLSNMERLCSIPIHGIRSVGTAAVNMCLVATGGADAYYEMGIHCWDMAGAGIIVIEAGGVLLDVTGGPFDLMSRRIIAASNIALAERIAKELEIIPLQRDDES
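CHO-M1, 2000 cells/well, cultured 16–30 h; cpd up to 46 uM; carbachol (50 uM solution, stimulation buffer w/ 50 mM LiCl, pH 7.4), 30 min 37C; IP-One TR-FRET, 10 min RT; Ex 320/Em 665, 620; Hill-fit AC50.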
ALDH1A1 block – inhibitors of human aldehyde dehydrogenase 1A1. Potency, µM (titrated, usually from 75.3 µM), without a hit: at the highest dose activity, negative = inhibition, most hits filed as inhibitors. 220,000 compounds, 7.3% hits. Purified ALDH1A1, NADH fluorescence, propionaldehyde substrate. P00352;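 note: potency is the fitted concentration of half-maximal effect; plate controls were no enzyme wells and a reference inhibitor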
Target sequence (P00352 whole entry, looked up): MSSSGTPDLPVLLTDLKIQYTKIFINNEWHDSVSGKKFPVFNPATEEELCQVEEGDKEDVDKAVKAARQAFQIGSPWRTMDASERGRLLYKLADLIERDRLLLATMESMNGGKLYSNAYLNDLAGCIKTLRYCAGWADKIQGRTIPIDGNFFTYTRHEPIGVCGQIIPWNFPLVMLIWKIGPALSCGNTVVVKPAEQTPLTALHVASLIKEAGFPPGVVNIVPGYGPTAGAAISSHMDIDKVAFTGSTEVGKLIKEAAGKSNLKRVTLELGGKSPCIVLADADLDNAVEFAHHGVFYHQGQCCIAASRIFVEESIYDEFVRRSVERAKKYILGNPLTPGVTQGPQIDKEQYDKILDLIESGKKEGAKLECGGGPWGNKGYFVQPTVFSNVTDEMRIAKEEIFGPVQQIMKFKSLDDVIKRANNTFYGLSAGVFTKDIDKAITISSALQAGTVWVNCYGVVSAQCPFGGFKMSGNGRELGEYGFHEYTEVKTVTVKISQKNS
Lamin A splicing – changes lamin A minigene splicing in HeLa cells; HeLa LMNA splicing GFP/RFP minigene ratio, 48 h; Potency, µM (doses to about 46.1 µM), inactives show at the top dose ratio change, negative = inhibition, most hits filed as inhibitors; 200,000 compounds, 0.01% hits; AID 1487; active = well fitted inhibition curve with a large enough effect in the signal ratio, with a control signal flat, not every such curve was filed as active; inconclusive = small, poorly fitted or top-dose-only effect, or effect the other way, or a change in a side signal; the % refers to the signal ratio; note: potency is the fitted concentration of half-maximal effect
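S3 HeLa cells stably expressing lamin A-EGFP splicing minigene plus DsRed2, 600 cells/well, 48 h compound exposure at 37C. Laser-scanning cytometry; analysed as GFP (500-530 nm)/RFP (575-640 nm) total intensity ratio; 0.5% DMSO vehicle.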
The depositor's hits bear a star; ? = inconclusive; . = no result shown; [ ] = dose if it differs, or a comment. Unless noted, calls come from the whole dose curve; as a rule, active = well fitted inhibition curve with a large enough effect (not every such curve was filed as active); inconclusive = small, poorly fitted or top-dose-only effect, or another doubt; inactive = no such curve, though single readings can be large or run the other way. Unless noted, % is set by controls: 0 for no effect and ±100 for the full control effect.

SMILES	HPGD block	PNC assembly inh	Luc counter	IMPase cell inh	ALDH1A1 block	Lamin A splicing
CSc1nc(C)c(Cl)c(C)c1C#N	-1.6%	?	-0.7%	2.6	14.5%	-1.0%
Fc1ccc(CNCc2ccccc2C(F)(F)F)cc1	-6.8%	-113.8*	-2.2%	.	5.0%	0.6%
CC1=CC(C)(C)N2C(=O)C3(C(C#N)=C(N)OC4=C3C(=O)CC(C)(C)C4)c3cccc1c32 (stereo not given)	-4.8%	-6.6	-7.2%	1.8	?	-6.1%
COc1cccc(NC(=S)NCc2ccc3c(c2)cc(C)n3C)c1	.	.	1.8%	.	-4.6%	.
COc1ccc(NC(=O)Cn2c(=O)n(Cc3ccco3)c(=O)c3cc(OC)c(OC)cc32)cc1	.	.	.	2.0	.	.
CC1CCCC(NC(=O)CNC(=S)N(Cc2ccccc2)Cc2cccs2)C1C (stereo not given)	.	.	0.7%	.	12.6µM*	27.4%[9.22 µM]
O=c1nc(-c2ccccc2)c2ccccc2[nH]1	?	15.5	14.9%	0.3	?	4.3%
COc1cc(/C=C2/SC(=S)N(c3ccccc3)C2=O)ccc1Oc1nc(N2CCOCC2)nc(N2CCOCC2)n1	-14.5%	?	0.5%	11.5	0.398µM*	-9.0%
CC1CC(C)CN(CC(O)COCCOc2ccc(Br)cc2)C1 (stereo not given)	-4.9%	-101.5*	-2.1%	.	5.9%	2.4%
CCOc1ncccc1C(=O)Nc1ccccc1C(=O)NCc1ccc2c(c1)OCO2	-21.6%	-26.2	-2.0%	?	167.0%	4.7%
COc1ccc(NS(=O)(=O)c2cc(NC(=O)CC3CCCC3)ccc2N2CCOCC2)cc1	.	.	4.4%	.	3.16µM*	3.4%[46 µM]
C=CCN(CC=C)S(=O)(=O)c1ccc(NC(=O)COc2ccccc2OC)cc1	-3.2%	-87.6*	-1.3%	12.7	10.3%	2.1%
C(=N\N1CCN(c2ccccn2)CC1)/c1ccco1	.	.	-13.6%	.	17.8µM*	.
CCCOc1ccc(N2C(=O)CC(N3CCN(c4nc5ccccc5s4)CC3)C2=O)cc1 (stereo not given)	-14.8%	-10.5	-0.4%	2.6	14.1µM*	-18.6%
O=C1c2ccccc2C(=O)N1CCCOc1ccccc1	2.6%	18.8	3.3%	-12.6	0.7%	8.3%
C=CCN=C1NN=C(c2ccc3c(c2)OCCO3)CS1	.	.	10µM*	.	20µM*	-3.1%[46 µM]
Cc1cc(=O)[nH]c2nnc(SCc3ccc(Cl)c(Cl)c3)n12	.	.	.	.	.	-9.8%[46 µM]
COc1ccc(C(N)=S)cc1	-2.6%	0.1	-4.2%	-2.9	-3.7%	-9.0%
CC1(C)CC(=O)C=C(Nc2ccccc2F)C1	22.4µM*	?	-4.7%	-7.7	?	-5.4%
CCOc1ccc(OCC)c(Nc2cc(C)nc3ncnn23)c1	4.47µM*	-23.3	2.0%	-3.0	1.4%	-20.0%
O=C(NC(NNc1ccc([N+](=O)[O-])cc1)(C(F)(F)F)C(F)(F)F)c1ccc(Cl)cc1	15.8µM*	-82.4*	-3.1%	11.7	?	-1.9%
COc1ccc(N=c2scc(-c3ccc(S(=O)(=O)N4CCOCC4)cc3)n2CCCO)cc1	-13.0%	-100.0*	3.1%	6.8	?	?
O=C(CSc1cccc[n+]1[O-])Nc1cc2c(cc1Cl)C(=O)c1ccccc1C2=O	-19.1%	18.9	10.0%	.	8.91µM*	-0.3%
NNC(=O)c1cccc(COc2cccc(Br)c2)c1	-7.8%	18.3	0.0%	2.7	3.16µM*	-13.0%
O=C(c1cccs1)N1N=C(c2ccccc2)CC1c1ccccc1 (stereo not given)	?	-104.8*	2.4%	5.9	-15.1%	?
SMILES	HPGD block	PNC assembly inh	Luc counter	IMPase cell inh	ALDH1A1 block	Lamin A splicing
O=C(NCC(=O)N(Cc1cccs1)C(C(=O)NC1CCCC1)c1ccncc1)c1ccco1 (stereo not given)	-12.4%	?	-1.2%	-0.6	7.94µM*	9.6%
C/C(Cn1nnc([N+](=O)[O-])n1)=N\NC(=O)c1ccc(Cl)c(Cl)c1	-8.0%	14.9	9.1%	0.9	28.2µM*	?
COc1ccc2nc(NCc3ccccc3)[nH]c2c1	-2.6%	?	-1.2%	5.9	1.8%	-25.1%
CCc1nnc(NC(=O)CSc2nnc(COc3ccccc3)n2-c2ccc(C)cc2)s1	-2.1%	22.6	-8.2%	-17.1	13.9%	3.5%
COCCn1c(SCc2nc3sc(C(=O)OC)c(C)c3c(=O)[nH]2)nc2ccccc21	-11.5%	-28.5	-0.6%	9.4	-12.0%	17.0%
CCOC(=O)c1ccc(NC(=O)c2cc3c(n(-c4ccc(C)cc4)c2=O)CC(C)(C)CC3=O)cc1	.	.	.	-0.8	.	.
COc1ccc2c(c1)O[C@@H](c1ccc3c(c1)OCO3)[C@H](OC(=O)NCCOc1ccccc1)C2=O	-5.4%	.	-0.1%	.	-7.0%	.
COc1ccccc1CNC(=O)Nc1cccs1	22.4µM*	-28.4	19.5%	-0.7	?	7.5%
COc1ccc(CCNC(=O)CSc2nnc(-c3cccc(C)c3)o2)cc1OC	-25.6%	-18.5	-2.3%	2.9	17.8µM*	11.0%
CCCS(=O)(=O)N1CCN(Cc2ccccc2OCC)CC1	-7.9%	-85.2*	-3.8%	9.2	-3.6%	12.3%
O=c1[nH]c2ccc(Cl)cc2c(O)c1-c1ccccc1	-8.7%	?	-7.2%	-19.0	5.5%	-0.7%
CC(C)c1cccc2c([Si](C)(C)C)c3c(nc12)-c1cccc(=O)n1C3	?	.	-0.7%	.	?	.
COCCn1c(C)cc(C2=NNC(=Nc3ccccc3F)SC2)c1C	-23.4%	14.4	-15.2%	-0.1	17.8µM*	-1.4%
CCCCC/C=C\C[C@@H]1O[C@H]1/C=C/C(O)C/C=C\CCCC(=O)O (stereo not given in full)	-3.1%	.	-0.3%	.	3.0%	.
c1ccsc1	-14.7%	.	.	.	7.6%	.
COc1cccc(CSc2nc3ccccc3c3nc(CCn4c(C)nc5ccccc54)nn23)c1	.	.	.	.	.	2.9%[46 µM]
Cc1nc(NCc2ccccc2)c2nc(-c3ccccc3)n(CC3CCN(C)CC3)c2n1	-22.6%	.	0.2%	.	-13.6%	.
Cc1ccc(OCCCN2C(=O)C(=O)c3cc(C)ccc32)cc1	.	.	-0.5%	.	0.1µM*	.
Cc1noc(C)c1CSc1nnc(-c2ccccc2)n1Cc1ccco1	-10.9%	19.3	0.1%	0.4	-3.2%	1.3%
CCCCC(c1nnnn1Cc1ccco1)N1CCN(C(=O)c2ccco2)CC1 (stereo not given)	0.2%	43.0	1.7%	8.5	14.1µM*	-1.1%
Cc1ccc2nc(/C(C#N)=C\c3ccc(N4CCOCC4)o3)[nH]c2c1	-12.6%	16.7	-9.3%	2.3	?	?
COc1ccc(-c2cc(C(=O)N3CCc4ccccc4C3)no2)cc1	.	.	-4.1%	.	-6.0%	3.6%[46 µM]

Screening results deposited in PubChem by National Center for Advancing Translational Sciences (NCATS).
